The text below walks through data of PubChem BioAssay.

This is one part of the list. The source made the active and inactive calls. Unless noted, no rule for the calls is given here.

The nature of assay [1]: lowers stimulated NF-kB luciferase signal in Jurkat – cell-based, luminescence, single concentration, T-cell NF-kB inhibitor project, confirmation (AID 435020;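 active = inhibition reaching about 45% at 4 µM in either replicate, limit read from the data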;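 also: plate controls were PMA/ionomycin stimulated DMSO wells for no effect and unstimulated DMSO wells for full effect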). The note with it: PMA/ionomycin-induced, 16 h, at 4 µM, stronger effect = higher value.
In assay [2] the target is Tumor necrosis factor receptor superfamily member 10B (Homo sapiens) (UniProt O14763). The assay is described as follows: viability loss of caspase-8 NB7 cells with TRAIL – with/without TRAIL, luminescence panel, confirmation (AID 651596; in the data active = activity above about 50%). The note with it: NB7 neuroblastoma + caspase-8, TRAIL sensitization, NB7 Caspase-8, with TRAIL, mean of runs, at 10 µM, stronger effect = higher value.

Experiment in assay [3]: as above
Conditions: NB7 neuroblastoma + caspase-8, without TRAIL, NB7 Caspase-8, without TRAIL, mean of runs, at 10 µM.

Assay [4] can be described thus: PERK-eIF2a-CHOP pathway stimulators, retested – cell-based, CHO-CHOP luciferase reporter, single concentration, confirmation (AID 463112; in the data active = activation above about 33%;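 also: 0% = DMSO wells and 100% = tunicamycin 10 µg/mL wells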). The note with it: CHO-CHOP cells, CHOP-luciferase reporter luminescence; at 10 µM; stronger effect = higher value; percent of tunicamycin response, DMSO as zero.
In assay [5] the target is Protein Mdm4 (Homo sapiens) + E3 ubiquitin-protein ligase Mdm2 (Homo sapiens) (UniProt O15151+Q00987). Kind of assay: human Mdm2/MdmX binding disruption – cell-based, luminescence, single concentration, set 2, confirmation (AID 504601;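 active = mean inhibition of the luminescence signal across two replicates at or above 26 percent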). The note with it: SaOS-2 split-luciferase Mdm2/MdmX complementation, at 8 µM, stronger effect = higher value.
Assay [6] can be described thus: apoptosome-driven caspase-3 activation blockers – biochemical, fluorescence, DEVD-Rh110, 20 µM, confirmation (AID 504614;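 active = mean inhibition of at least 40% at 20 µM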;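 also: plate controls were DMSO wells for no effect and DEVD-CHO caspase inhibitor control wells for full effect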). Conditions: reconstituted apoptosome, caspase-3 DEVD-Rh110 fluorescence; at 20 µM; stronger effect = higher value.
A short description of assay [7]: detection-step artefacts after completed caspase reaction – biochemical, fluorescence, Rh110, 20 µM, artefact control for Apaf-1 inhibitor project, confirmation (AID 504615;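 active = signal rise of 40% or more at 20 µM, treated as a fluorescence artifact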). Conditions: quenched caspase reaction, at 20 µM, stronger effect = higher value.
The nature of assay [8]: HIF-2a driven luciferase blockers, single dose – luminescence, 786-0 RCC cells, confirmation (AID 651580;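 active = mean inhibition across four replicates of at least 40 percent at the single tested concentration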). The note with it: HIF-2a luciferase reporter luminescence, overnight, at 18.8 µM, stronger effect = higher value.
The nature of assay [9]: HIF-1a luciferase reporter signal reduction – MiaPaCa-2 cells, single concentration, counter-screen for HIF-2a inhibitor project, confirmation (AID 651589;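 active = mean inhibition of the reporter signal across four replicates at the single tested dose of 50% or more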). The note with it: MiaPaCa-2 HIF-1a luciferase reporter, desferoxamine, overnight; at 18.8 µM; stronger effect = higher value.
Assay [10] is described as follows: Brca1-Bard1 BiLC signal decrease – luminescence, single concentration, counter-screen for Mdm2/MdmX interaction inhibitor project, confirmation (AID 504668). The note with it: Brca1/Bard1 bimolecular luciferase complementation counterscreen, at 8 µM, stronger effect = higher value.
Assay [11] in a line: inhibition of PEG-3 promoter luciferase signal – cell-based, HeLa, luciferase reporter, single concentration, confirmation (AID 602417;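 active = at 20 µM dose, 40% or more inhibition averaged across four replicates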). The note with it: HeLa PEG-Prom luciferase reporter, luminescence, overnight; at 20 µM; stronger effect = higher value.
The target in assay [12] is PEG-3 (UniProt Q6IN02). The assay is described as follows: inhibition of PEG-3 promoter-driven reporter – cell-based, HeLa, luciferase, CREF/GAPDH counter-screen panel, dose response (AID 624167). The note with it: HeLa PEG-Prom luciferase reporter, overnight, CREF/GAPDH counter-screens; run 1, dose range 1, at 100 µM (top of the series).
For assay [13], the target named is PEG-3 (UniProt Q6IN02). The assay is described as above. Conditions: HeLa PEG-Prom luciferase reporter, overnight, CREF/GAPDH counter-screens; run 2, dose range 1, at 100 µM (top of the series).
Assay [14] can be described thus: PPC-1 cell viability loss – ATP content luminescence, cytotoxicity control for TRAIL apoptosis potentiator project, confirmation (AID 1447;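 active = reconfirmed compounds whose average cytotoxicity reaches 50% or more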;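 also: 0% = DMSO-treated cells and 100% = wells holding medium but no cells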). The note with it: PPC-1 viability, ATPlite luminescence, overnight; at 5 µM; stronger effect = higher value.
Assay [15] concerns the target Sentrin-specific protease 8 (Homo sapiens) (UniProt Q96LD8). Kind of assay: human SENP8 peptidase blockers, hit retest – biochemical, luminescence, single concentration, confirmation (AID 488912;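 active = mean inhibition across replicates above about 50%, limit read from the data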). The note with it: Recombinant SENP8, Z-RLRGG-aminoluciferin luminescence, 60 min; at 12.5 µM; stronger effect = higher value.
Assay [16] has as its target Sentrin-specific protease 6 (Homo sapiens) (UniProt Q9GZR1). The assay is described as follows: inhibition of human SENP6 catalytic domain – biochemical, luminescence, single concentration, confirmation (AID 488915;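 active = mean inhibition above about 50% in the one-dose retest, limit read from the data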). The note with it: recombinant SENP6, Z-RLRGG-aminoluciferin luminescence; at 12.5 µM; stronger effect = higher value.
The target in assay [17] is Sentrin-specific protease 7 (Homo sapiens) (UniProt Q9BQF6). The assay is described as follows: human SENP7 peptidase blockers, hit retest – biochemical, luminescence, single concentration, confirmation (AID 488917;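 active = mean inhibition above about 50% in the one-dose retest, limit read from the data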). The note with it: recombinant SENP7, Z-RLRGG-aminoluciferin luminescence, 40 min; at 12.5 µM; stronger effect = higher value.
The next assay addresses Caspase-3 (Homo sapiens) (UniProt P42574). The assay is described as follows: human caspase-3 activity blockade, out-of-family – biochemical, single concentration, selectivity assay for SENP inhibitor project, confirmation (AID 488918;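 active = mean inhibition above about 50%, limit read from the data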;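 also: plate controls were enzyme with DMSO for no effect and wells without caspase-3 for full effect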). The note with it: purified caspase-3, Z-DEVD-aminoluciferin luminescence, 60 min; at 12.5 µM; stronger effect = higher value.
A short description of assay [18]: Ultra-Glo luciferase signal interference – biochemical, single concentration, SENP8 reaction pre-completed, artefact control for SENP inhibitor project, confirmation (AID 488919;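 active = mean inhibition above about 50% when retested at one dose, limit read from the data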;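 also: plate controls were DMSO wells with completed reaction for no effect and substrate without enzyme for full effect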). Conditions: Pre-incubated SENP8/Z-RLRGG-aminoluciferin, luciferase luminescence interference; at 12.5 µM; stronger effect = higher value.

Tumor necrosis factor receptor superfamily member 10B (Homo sapiens), sequence (O14763 whole entry, looked up): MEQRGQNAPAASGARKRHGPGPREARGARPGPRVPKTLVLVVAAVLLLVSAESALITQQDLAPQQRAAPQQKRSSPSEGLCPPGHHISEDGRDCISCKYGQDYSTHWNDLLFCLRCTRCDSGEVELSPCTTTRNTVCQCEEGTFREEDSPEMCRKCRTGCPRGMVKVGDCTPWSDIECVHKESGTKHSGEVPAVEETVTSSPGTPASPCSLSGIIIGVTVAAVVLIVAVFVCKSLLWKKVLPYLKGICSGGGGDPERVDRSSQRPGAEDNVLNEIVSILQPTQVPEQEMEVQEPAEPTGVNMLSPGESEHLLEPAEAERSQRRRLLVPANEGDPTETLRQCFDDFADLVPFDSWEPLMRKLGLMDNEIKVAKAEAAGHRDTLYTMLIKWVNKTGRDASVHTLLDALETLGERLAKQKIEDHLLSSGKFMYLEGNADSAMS
Sentrin-specific protease 8 (Homo sapiens), sequence (Q96LD8 whole entry, looked up, the tested form may be a part): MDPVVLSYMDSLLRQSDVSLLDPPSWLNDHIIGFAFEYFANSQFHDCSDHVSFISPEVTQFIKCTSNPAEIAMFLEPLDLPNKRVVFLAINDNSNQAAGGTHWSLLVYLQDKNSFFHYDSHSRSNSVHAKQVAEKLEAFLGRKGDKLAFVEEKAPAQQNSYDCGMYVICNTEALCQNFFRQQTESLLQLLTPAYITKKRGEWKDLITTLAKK
Sentrin-specific protease 7 (Homo sapiens), sequence (Q9BQF6 706-1050 limits assumed): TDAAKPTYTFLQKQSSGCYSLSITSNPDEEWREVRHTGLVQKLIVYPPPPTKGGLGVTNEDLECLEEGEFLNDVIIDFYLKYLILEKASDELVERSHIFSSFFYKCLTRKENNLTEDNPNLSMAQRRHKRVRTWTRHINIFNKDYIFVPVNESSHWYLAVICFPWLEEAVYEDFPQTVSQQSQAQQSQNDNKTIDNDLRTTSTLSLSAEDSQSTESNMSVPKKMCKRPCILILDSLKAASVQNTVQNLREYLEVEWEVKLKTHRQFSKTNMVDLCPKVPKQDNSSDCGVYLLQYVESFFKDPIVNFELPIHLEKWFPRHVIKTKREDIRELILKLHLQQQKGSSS
Protein Mdm4 (Homo sapiens) + E3 ubiquitin-protein ligase Mdm2 (Homo sapiens), sequence (O15151 whole entry, looked up): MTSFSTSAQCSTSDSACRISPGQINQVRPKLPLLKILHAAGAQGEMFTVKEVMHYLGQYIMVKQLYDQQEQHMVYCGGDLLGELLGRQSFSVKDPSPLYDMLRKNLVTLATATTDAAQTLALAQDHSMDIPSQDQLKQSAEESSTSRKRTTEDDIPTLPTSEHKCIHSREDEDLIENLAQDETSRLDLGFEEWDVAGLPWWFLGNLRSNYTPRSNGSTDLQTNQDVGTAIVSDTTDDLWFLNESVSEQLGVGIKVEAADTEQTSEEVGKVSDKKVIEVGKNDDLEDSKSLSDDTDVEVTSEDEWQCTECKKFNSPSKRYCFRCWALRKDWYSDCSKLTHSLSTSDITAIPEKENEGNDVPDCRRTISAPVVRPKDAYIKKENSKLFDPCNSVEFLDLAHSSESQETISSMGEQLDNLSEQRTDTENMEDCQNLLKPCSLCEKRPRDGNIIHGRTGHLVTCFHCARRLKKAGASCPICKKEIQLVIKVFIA
Protein Mdm4 (Homo sapiens) + E3 ubiquitin-protein ligase Mdm2 (Homo sapiens), sequence (Q00987 whole entry, looked up): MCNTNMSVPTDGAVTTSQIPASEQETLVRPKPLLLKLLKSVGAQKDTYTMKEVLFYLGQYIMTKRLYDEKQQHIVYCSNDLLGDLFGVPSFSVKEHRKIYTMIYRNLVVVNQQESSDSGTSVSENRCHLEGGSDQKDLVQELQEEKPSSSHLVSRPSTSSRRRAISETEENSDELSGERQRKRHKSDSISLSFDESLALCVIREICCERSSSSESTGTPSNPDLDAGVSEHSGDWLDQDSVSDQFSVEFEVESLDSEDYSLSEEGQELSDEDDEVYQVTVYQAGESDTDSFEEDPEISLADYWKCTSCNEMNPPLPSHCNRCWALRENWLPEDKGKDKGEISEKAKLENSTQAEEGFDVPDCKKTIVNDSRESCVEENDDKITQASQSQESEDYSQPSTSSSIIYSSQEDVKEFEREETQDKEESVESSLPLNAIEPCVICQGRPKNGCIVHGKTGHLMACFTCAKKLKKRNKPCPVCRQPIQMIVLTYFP
Sentrin-specific protease 6 (Homo sapiens), sequence (Q9GZR1 628-1112 limits assumed): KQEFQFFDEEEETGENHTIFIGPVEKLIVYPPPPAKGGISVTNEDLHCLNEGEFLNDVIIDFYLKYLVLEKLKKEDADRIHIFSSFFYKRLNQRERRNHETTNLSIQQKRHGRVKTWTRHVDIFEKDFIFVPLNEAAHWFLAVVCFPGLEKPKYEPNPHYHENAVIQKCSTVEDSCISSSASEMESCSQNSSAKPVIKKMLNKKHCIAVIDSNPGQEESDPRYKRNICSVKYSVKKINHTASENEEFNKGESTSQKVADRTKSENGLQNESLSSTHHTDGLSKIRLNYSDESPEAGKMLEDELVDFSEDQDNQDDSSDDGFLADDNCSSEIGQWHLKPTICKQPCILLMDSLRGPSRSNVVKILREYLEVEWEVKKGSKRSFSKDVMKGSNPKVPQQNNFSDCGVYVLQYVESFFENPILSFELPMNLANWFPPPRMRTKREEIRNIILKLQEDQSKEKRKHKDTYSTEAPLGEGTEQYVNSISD
PEG-3, sequence (Q6IN02 whole entry, looked up): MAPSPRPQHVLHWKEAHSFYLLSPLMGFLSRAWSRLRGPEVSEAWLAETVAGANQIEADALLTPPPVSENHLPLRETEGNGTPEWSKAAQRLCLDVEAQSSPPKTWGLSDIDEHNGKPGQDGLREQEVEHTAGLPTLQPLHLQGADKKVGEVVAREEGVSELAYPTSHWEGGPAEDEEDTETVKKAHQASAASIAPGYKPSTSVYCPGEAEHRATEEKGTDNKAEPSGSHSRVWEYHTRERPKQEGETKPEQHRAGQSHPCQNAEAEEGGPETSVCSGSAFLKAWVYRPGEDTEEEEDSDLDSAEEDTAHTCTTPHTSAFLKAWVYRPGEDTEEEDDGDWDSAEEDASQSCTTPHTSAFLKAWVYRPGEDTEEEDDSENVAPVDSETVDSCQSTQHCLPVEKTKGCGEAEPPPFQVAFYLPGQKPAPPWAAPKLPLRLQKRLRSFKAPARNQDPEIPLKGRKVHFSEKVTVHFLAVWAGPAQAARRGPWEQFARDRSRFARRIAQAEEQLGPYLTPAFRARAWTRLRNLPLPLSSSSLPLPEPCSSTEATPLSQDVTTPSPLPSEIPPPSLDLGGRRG
Caspase-3 (Homo sapiens), sequence (P42574 28-227 limits assumed): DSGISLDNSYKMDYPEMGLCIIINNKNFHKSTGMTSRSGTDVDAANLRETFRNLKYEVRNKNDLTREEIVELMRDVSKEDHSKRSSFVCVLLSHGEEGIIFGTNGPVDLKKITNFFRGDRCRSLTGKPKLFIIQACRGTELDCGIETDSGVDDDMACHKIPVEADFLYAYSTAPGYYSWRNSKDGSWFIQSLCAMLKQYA

As for `CCOc1ccc(-c2cc(C)[n+](CCN(CC)CC)c(-c3ccc(OCC)cc3)c2)cc1`, in assay [1], the inhibition was 21.7% (inactive). Besides, the activity in assay [2] turned out to be 62.5%; in [3] it was 59.2%.
For `O=C1NC(=O)N(CCc2ccc(F)cc2)C(=O)/C1=C/C=C/c1ccccc1`, the activation in assay [4] is 90.1% (active).
In the case of `CCCCCCCCCCCCn1ccc(=N)cc1`, the inhibition in [1] is 80.3% (active); in assay [5], 103% (active); in assay [6], 32% (inactive); in [8], 64% (active); in assay [9], 106% (active). In addition, the activation (fluorescence interference) in assay [7] was 3.55% (inactive). Also, the activity in [2] stood at 92.9%; in assay [3] it was 80%.
On to `CNCC(O)c1cc(F)c(OCc2ccccc2)c(OCc2ccccc2)c1F` (stereo not given), for which the inhibition in assay [6] was 12.9% (inactive). Besides, in [7], the activation (fluorescence interference) is 12.9% (inactive).
Consider `Cc1cc2ccccn2c1C(C[N+](=O)[O-])c1c(F)cccc1Cl` (stereo not given), for which the inhibition was 6.25% (inactive) in assay [1], 33% (active) in [5] and 29.6% (active) in assay [10].
On to `COc1cc2c(cc1OC)-c1c(OC)c(OC)c(OC)c3ccnc(c13)C2=O`, for which, in [10], the inhibition is 23.6% (active).
For `CC(Cc1ccccc1)NCCC(c1ccccc1)c1ccccc1` (stereo not given), the inhibition was 12.8% (inactive) in assay [6], 87.6% (active) in assay [11], 98% in the assay with PEG-3 [12] and 98.9% with PEG-3 [13]. Moreover, the activation (fluorescence interference) in assay [7] was 7.45% (inactive).
With `Brc1ccc2c(c1)C(OC1CN3CCC1CC3)c1ccccc1CS2` (stereo not given), the inhibition in [10] is 33.8% (active).
For `CCOc1ccc(-c2cc(C)[n+](CCc3ccc(OC)c(OC)c3)c(-c3ccc(OCC)cc3)c2)cc1`, the inhibition in [10] is 35.8% (active).
Same read-out and setting: the result for `C/C=C(\C)C(=O)OC1C(C)=C2C(C1OC(=O)CCCCC)C(C)(OC(C)=O)CC(OC(=O)CCC)C1(O)C2OC(=O)C1(C)O` (stereo not given) reads 24.1% (active).
On to `Cn1c(NN=O)nc2ccccc21`, for which the inhibition in assay [10] was 35.8% (active).
On the same count and under the same terms, the result for `CCOC(=O)c1ccc(-[n+]2c(-c3ccccc3)cc(-c3ccccc3)cc2-c2ccccc2)cc1` reads 23.6% (active).
Still for that read-out and setting: the result for `CCn1nc(/C=C/c2ccccc2)nc2c(=O)n(C)c(=O)nc1-2` reads 24.6% (active); that for `COc1ccc2c(c1)/C(=C/c1cnc[nH]1)C(=O)N2`, 32.2% (active).
`CC(C)c1oc(=O)cc2c1[C@@H](O)[C@H]1OC(=O)[C@@]3(C)C[C@@H](O)[C@@H](O)[C@@]2(C)C13` (stereo not given in full): the inhibition in assay [10] was 29.6% (active).
Same read-out and setting: the result for `C[C@@H]1O[C@@H](O[C@H]2C[C@@H](O)[C@]3(CO)[C@@H]4C(CC[C@]3(O)C2)[C@@]2(O)CC[C@H](C3COC(=O)C3)[C@@]2(C)C[C@H]4O)[C@H](O)[C@H](O)[C@H]1O` (stereo not given in full) reads 24.4% (active).
On the same count and under the same terms, the result for `Cc1cc(O)c2c(c1)C(=O)C13C(=C2O)C(=O)[C@H]2[C@@H](O)[C@@H]1[C@H]1[C@H](O)[C@@H]3C(=O)C3=C(O)c4c(O)cc(C)cc4C(=O)C312` (stereo not given in full) reads 29.6% (active).
Regarding `CCOC(=O)c1c(N)n(Cc2ccccc2)c2nc3ccccc3nc12`, the inhibition in assay [6] was 12.5% (inactive). Moreover, the activation (fluorescence interference) in assay [7] was 5.83% (inactive).
For the molecule `COc1cc2c3c(c1OC)Oc1ccc(cc1)C[C@H]1c4c(cc(OC)c(OC)c4Oc4ccc(cc4)C[C@@H]3N(C)CC2)CCN1C`, the inhibition in assay [10] was 35.2% (active).
On the same count and under the same terms, the result for `CN(C)c1ccc(-[n+]2c(-c3ccccc3)cc(-c3ccccc3)cc2-c2ccccc2)cc1` reads 23.3% (active); that for `Cc1cccc(-n2c(O)c(/C=C3/C(c4ccccc4)=Nc4ccccc43)c(=O)[nH]c2=O)c1`, 35.8% (active).
Consider `c1ccc2c(N3CCNCC3)nsc2c1`, for which, in assay [10], the inhibition is 29.6% (active).
As for `C[C@]12CC[C@H](O)C[C@H]1CC[C@@H]1C2CC[C@]2(C)[C@@H](C3=CC(=O)OC3)[C@@H](O)C[C@]12O` (stereo not given in full), the inhibition in assay [1] was -17.1% (inactive).
`COc1cccc(-c2nc3ccc(N4CCN(C)CC4)cc3[nH]2)c1`: in assay [14], the cytotoxicity is 82.3% (active). The inhibition in [15] is 74.8% (active); in assay [16] it was 67.2% (active); in assay [17] it was 88.2% (active); in the assay with Caspase-3 (Homo sapiens), 87% (active); in assay [18] it was 25.4% (inactive). In addition, the activity in assay [2] amounted to 90.4%; in [3] it was 87.8%.
`CCOc1cccc(CNCCc2c(C)[nH]c3ccc(OC(F)(F)F)cc23)c1O`: the inhibition in assay [10] is 29.9% (active).
Take `CCn1nc(-c2ccccc2)nc2c(=O)n(C)c(=O)nc1-2`: the inhibition in assay [10] was 23.3% (active).
Take `C/C(=N/O)c1ccc2ccc3ccccc3c2c1`: the inhibition was 64.6% (active) in assay [15]; 61.5% (active) in assay [16]; 79.5% (active) in assay [17]; 19.2% (inactive) in the assay with Caspase-3 (Homo sapiens); 30.7% (inactive) in assay [18].
For `CCc1nc2ccccc2c(=O)n1-c1cccc(OC)c1`, the cytotoxicity in assay [14] is -11.4% (inactive).
As for `C[C@]12CC[C@H]3[C@@H](CC[C@]4(O)C[C@@H](O)CC[C@]34C=O)[C@@]1(O)CC[C@@H]2C1=CC(=O)OC1`, in assay [10], the inhibition is 28% (active).
Consider `O=Cc1cn(Cc2ccc(F)cc2Cl)c2ccccc12`, for which the inhibition in [10] was 35.1% (active).
Same read-out and setting: the result for `Fc1ccc(C(OCCN2CCN(CCCc3ccccc3)CC2)c2ccc(F)cc2)cc1` reads 30.4% (active); that for `C[C@@H]1O[C@@H](O[C@H]2C[C@@H](O)[C@]3(CO)[C@H]4[C@H](O)C[C@]5(C)[C@@H](C6COC(=O)C6)CC[C@]5(O)[C@@H]4CC[C@]3(O)C2)[C@H](O)[C@H](O)[C@H]1O` (stereo not given in full), 26.8% (active).
